Sampled rows, rich in hits. Any-hit rate of the full collection: about 1.7%.
GSTO1 counter = GSTO1 inhibition, counter-screen for RBBP9 inhibitors | P78417 | recombinant GSTO1, activity-based probe fluorescence polarization | inhibition, % at 5.96 µM | 1.1% of 300,000 active | AID 1974;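 active = inhibition above the campaign mean inhibition plus 3 SD, cut at about 35% in these data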;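 also: 0% = GSTO1-1 with DMSO and 100% = wells lacking GSTO1-1 enzyme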
PAD4 inh = inhibitors of human PAD4; inhibition, % at 6.36 µM; recombinant PAD4, RCA probe fluorescence polarization; 0.41% of 330,000 active; Q9UM07;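 active = percent inhibition above a cutoff equal to the mean of all tested compounds plus 3 SD, cut at about 15% in these data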;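 also: 0% = PAD4 with RCA probe and DMSO and 100% = probe without PAD4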
Fam108B counter = blocks mouse Fam108B hydrolase in RBBP9 counter-screen; recombinant Fam108B, FP-Rh probe fluorescence polarization; inhibition, % at 9.51 µM; 0.33% of 300,000 active;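 active = inhibition above the screen mean inhibition plus 3 SD, computed separately per campaign, cut at about 18% in these data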;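 also: inhibitors lower polarization as less probe binds the enzyme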
LYPLA2 counter = LYPLA2 (human) inhibition in PME1 counter-screen; O95372; recombinant LYPLA2, FP-Rh probe fluorescence polarization; inhibition, % at 5.9 µM; 0.38% of 320,000 active; AID 2177;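 active = inhibition above the screen-wide mean plus 3 SD, limit set per campaign, cut at about 26% in these data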;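 also: 0% = LYPLA2 with DMSO and 100% = wells lacking LYPLA2 enzyme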
Target sequence (O95372 whole entry, looked up): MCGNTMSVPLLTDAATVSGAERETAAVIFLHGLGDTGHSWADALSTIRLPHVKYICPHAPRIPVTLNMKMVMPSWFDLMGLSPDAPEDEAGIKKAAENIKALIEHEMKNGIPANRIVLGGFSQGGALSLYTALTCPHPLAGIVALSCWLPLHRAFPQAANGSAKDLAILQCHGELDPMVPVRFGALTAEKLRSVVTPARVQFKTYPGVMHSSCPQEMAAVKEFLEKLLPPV
LYPLA1 counter = blocks human lysophospholipase 1, a PME1 counter-screen. recombinant LYPLA1, FP-Rh probe fluorescence polarization. inhibition, % at 5.9 µM. 0.16% of 320,000 active. O75608;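 active = inhibition above the mean of all tested compounds plus 3 SD, set per campaign, cut at about 14% in these data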;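 also: inhibitors block serine hydrolase probe labeling of LYPLA1 so polarization falls; 0% = enzyme with DMSO and 100% = wells lacking LYPLA1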
Target sequence (O75608 whole entry, looked up): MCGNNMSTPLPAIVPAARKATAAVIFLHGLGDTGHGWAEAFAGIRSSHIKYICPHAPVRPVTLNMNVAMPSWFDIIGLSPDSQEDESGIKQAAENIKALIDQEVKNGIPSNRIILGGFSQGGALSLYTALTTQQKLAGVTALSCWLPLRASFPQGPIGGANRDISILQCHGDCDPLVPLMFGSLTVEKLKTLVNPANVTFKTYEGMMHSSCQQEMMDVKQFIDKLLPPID
PME-1 primary = PME-1 (human) inhibition. inhibition, % at 5.9 µM. 0.53% of 320,000 active. recombinant PME-1, FP-Rh probe fluorescence polarization. AID 2130. Q9Y570;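 active = inhibition above the campaign mean of all compounds plus 3 SD, cut at about 26% in these data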;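 also: competitive labeling of PME-1 active site by serine hydrolase directed probe; 0% = PME-1 with DMSO and 100% = wells lacking PME-1 enzyme; inhibitors block probe labeling so polarization falls and inhibition rises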
LYPLA1 conf = counter-screen for PME1 inhibitors: confirmation of human LYPLA1 inhibitors | inhibition, % at 5.9 µM | shares compounds with LYPLA1 counter | 69% of 480 active | recombinant LYPLA1, FP-Rh probe fluorescence polarization;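 active = mean inhibition across replicates above the hit cutoff set in the primary screen, cut at about 15% in these data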;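 also: loss of FP-Rh probe labeling of LYPLA1 seen as lower polarization; 0% = LYPLA1 with DMSO and 100% = wells lacking LYPLA1 enzyme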
LYPLA2 conf = counter-screen for PME1 inhibitors: confirmation of human LYPLA2 inhibitors; shares compounds with LYPLA2 counter; recombinant LYPLA2, FP-Rh probe fluorescence polarization; inhibition, % at 5.9 µM; 72% of 1,100 active;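 active = mean inhibition across replicates above the hit cutoff set in the primary screen, cut at about 26% in these data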;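 also: blocked labeling of the enzyme by serine hydrolase FP-Rh probe lowers polarization; 0% = enzyme with DMSO and 100% = wells lacking LYPLA2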
LYPLA2 gel ABPP = blocks human acyl-protein thioesterase 2 in gel ABPP; rhLYPLA2 in mouse brain proteome, gel ABPP FP-Rh; 30% of 150 active; shares compounds with LYPLA2 counter; inhibition, % at 20 µM;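 active = inhibition of LYPLA2 enzyme probe labeling above about 50%, limit read from the data; inactive = inhibition below that limit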;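 also: loss of FP-Rh probe labeling of the LYPLA2 gel band measured as band density; 0% = DMSO only control band and 100% = blank gel background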
PAD4 FP conf = PAD4 (human) inhibition, confirmed; 28% of 1,200 active; inhibition, % at 6.36 µM; recombinant PAD4, RCA probe fluorescence polarization; shares compounds with PAD4 inh; AID 488796;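 active = mean inhibition across replicates above the hit cutoff set by the earlier primary screen, cut at about 15% in these data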;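 also: inhibitors block active-site labeling by the probe so polarization falls; 0% = PAD4 with probe and DMSO and 100% = probe without PAD4 enzyme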
Starred values were filed as active, the others as inactive; nt = not tested or not shown.

SMILES	GSTO1 counter	PAD4 inh	Fam108B counter	LYPLA2 counter	LYPLA1 counter	PME-1 primary	LYPLA2 conf	PAD4 FP conf	others
CCN1CC=C(c2c[nH]c3ccccc23)CC1	3.9	2.0	-3.3	3.0	-2.4	-4.9	nt	nt
Cc1nc2cc(C(F)(F)F)ccc2n1C1CCN(Cc2nnnn2Cc2cccs2)CC1	-7.6	1.9	0.5	26.6*	-1.1	-3.6	23.1	nt
O=C(COc1ccccc1F)N1CCN(CCN2C(=O)c3cccc4cccc(c34)C2=O)CC1	8.4	-2.2	-2.3	38.3*	8.0	5.0	35.2*	nt
CN1CC=C2C(C#N)=C(N)C(C#N)(C#N)C(c3ccncc3)C2C1 (stereo not drawn)	12.9	27.5*	6.4	14.2	10.5	7.6	nt	6.5
N#CC1(c2ccccc2)CCN(C2CC(=O)N(c3ccc(F)cc3)C2=O)CC1 (stereo not drawn)	3.5	17.6*	2.6	4.2	0.7	7.3	nt	2.7
NP(=O)(OCCCc1ccccc1)Oc1ccc(Cl)cc1 (stereo not drawn)	3.4	-5.6	1.2	-1.6	0.2	10.0	nt	nt
O=c1ccc2c(O)c3ccoc3cc2o1	nt	-11.9	nt	nt	nt	nt	nt	nt
COC(=O)C1=C(c2ccc(C(C)=O)cc2)C[C@@H]2CC[C@H]1N2C(=O)NCCCOC(C)C	nt	-3.5	nt	8.0	3.1	-4.4	nt	nt
COc1ccc(OCC(=O)N2CCN(Cc3nc4cc([N+](=O)[O-])ccc4n3C)CC2)cc1	-1.0	-7.0	-0.4	3.4	2.4	4.0	nt	nt
CCN(CC)c1ccc(N=Cc2c(O)n(Cc3ccco3)c(=O)[nH]c2=O)cc1	28.2	16.1*	-1.5	-0.3	1.0	-2.2	nt	8.3
Oc1c(Br)c(Br)c(Br)c(Br)c1Br	nt	-5.1	nt	55.8*	25.1*	74.8*	58.4*	nt	LYPLA1 conf=30.2*
CC(NS(=O)(=O)OCC(Cl)(Cl)Cl)c1ccccc1 (stereo not drawn)	0.0	3.5	-0.8	-6.5	3.3	-2.1	nt	nt
O=C1NC(=O)C(=Cc2ccc(OCC(=O)N3CCOCC3)cc2)C(=O)N1	4.8	-3.6	-3.5	3.5	-3.2	-3.7	nt	nt
CC12CC3CC(C)(C1)CC(N)(C3)C2	0.3	-3.4	-3.4	-12.3	-2.8	-5.7	nt	nt
COCCNC(=O)c1c(NC(=O)c2ccc(Br)o2)n(Cc2ccccc2)c2nc3ccccc3nc12	77.4*	53.9*	10.0	-9.6	-1.8	18.9	nt	-9.6
Cc1ccccc1NC(=O)Cc1nc(COC(=O)Cc2ccccc2)cs1	nt	46.5*	nt	47.2*	39.6*	18.0	-4.1	-7.8	LYPLA1 conf=-1.8
C[N+]1(C)C2CCC1CC(OC(=O)c1ccccc1)C2 (stereo not drawn)	9.3	-2.5	4.2	26.1*	5.0	2.5	1.5	nt
N=C1c2ccccc2CN1c1ccc(F)c([N+](=O)[O-])c1	7.9	-1.2	0.2	0.5	4.0	-1.2	nt	nt
N#CC1(c2ccccc2)CCN(C2CC(=O)N(c3ccc4c(c3)OCO4)C2=O)CC1 (stereo not drawn)	-4.8	-4.0	-0.9	-2.4	2.8	-2.0	nt	nt
COC(=O)C1=C(c2cccc(OC)c2OC)C[C@@H]2CC[C@H]1N2C(=O)NCc1ccc(F)cc1	6.9	28.3*	4.8	1.9	2.0	0.8	nt	4.5
CCC(C)n1c(O)c(C=Nc2cccc(C(F)(F)F)c2)c(=O)[nH]c1=S (stereo not drawn)	-8.2	21.6*	-7.5	-16.5	-8.3	-21.9	nt	0.0
O=C1CC(c2cccnc2)=NN1c1ccccc1	30.8	52.4*	6.7	5.2	2.1	-3.7	nt	1.7
CCn1c(O)c(C=NCCc2c[nH]c3ccccc23)c(=O)[nH]c1=O	1.9	-2.9	-2.0	0.2	-0.2	2.3	nt	nt
CC(C)CCOP(N)(=O)Oc1ccccc1 (stereo not drawn)	-4.1	-2.9	1.9	-7.8	-3.5	-9.5	nt	nt
